# An excerpt weighted towards active compounds, which were near 3.5% of everything screened.
# MITF primary – MITF inhibitors, primary screen, biochemical, AlphaScreen, human. actives 0.91% (n = 650,000). inhibition, % at 2.6 µM. AlphaScreen MITF homodimerization, bead proximity signal; in the data active means inhibition above about 50%;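 further: 0% = vehicle wells with protein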
# TEAD-YAP inh – TEAD-YAP interaction inhibition, primary screen, TEAD-YAP interaction inhibitor project, luminescence, HEK-TIYL cells | AID 1259422, 2018 | inhibition, % at 9.12 µM | TEAD-Gal4/YAP UAS-luciferase luminescence | actives 1.4% (n = 640,000); in the data active means inhibition above about 32%;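 further: 0% = median of test compound wells and 100% = reference inhibitor wells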
# GPR151 activ – activators of human GPR151, primary screen, cell-based, PathHunter beta-arrestin, luminescence. activation, % at 11.2 µM. actives 1% (n = 650,000). PathHunter beta-arrestin GPR151 cells. AID 1508602, 2020; in the data active means activation above about 4.9%;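 further: 0% = median of compound wells and 100% = cells with positive control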
# FBW7 activator – FBW7 E3 ligase activators, primary screen, biochemical, AlphaScreen, human. F-box/WD repeat-containing protein 7 (Homo sapiens), Q969H0. AlphaScreen FBW7–phospho-cyclin E peptide binding, activator screen. normalized activity (activation), % at 26.1 µM. actives 0.13% (n = 650,000); in the data active means normalized activity above about 1.9%;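 further: purified mutant Fbw7 with reduced substrate affinity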
# Target sequence (Q969H0 whole entry, looked up): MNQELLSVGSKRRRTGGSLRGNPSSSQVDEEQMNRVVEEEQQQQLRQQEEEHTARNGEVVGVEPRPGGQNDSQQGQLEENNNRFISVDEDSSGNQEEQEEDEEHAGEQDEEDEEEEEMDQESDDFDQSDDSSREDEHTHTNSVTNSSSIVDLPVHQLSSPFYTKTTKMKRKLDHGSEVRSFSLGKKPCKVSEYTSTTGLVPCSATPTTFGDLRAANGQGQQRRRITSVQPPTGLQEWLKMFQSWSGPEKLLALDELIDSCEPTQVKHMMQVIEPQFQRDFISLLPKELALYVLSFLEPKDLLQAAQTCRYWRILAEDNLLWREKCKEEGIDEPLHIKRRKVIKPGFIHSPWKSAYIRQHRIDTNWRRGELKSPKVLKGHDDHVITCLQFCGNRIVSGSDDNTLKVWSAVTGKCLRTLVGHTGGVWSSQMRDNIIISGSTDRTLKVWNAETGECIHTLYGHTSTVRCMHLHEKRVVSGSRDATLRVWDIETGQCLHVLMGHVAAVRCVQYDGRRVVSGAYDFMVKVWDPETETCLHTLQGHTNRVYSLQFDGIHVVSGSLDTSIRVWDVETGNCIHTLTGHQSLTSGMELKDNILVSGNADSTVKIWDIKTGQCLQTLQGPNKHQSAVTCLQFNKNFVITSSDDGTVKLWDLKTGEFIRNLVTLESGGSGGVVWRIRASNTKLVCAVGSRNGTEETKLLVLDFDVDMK
# MITF inh conf – MITF inhibitors, retest of hits, confirmation, biochemical, AlphaScreen, triplicate. shares compounds with MITF primary. AlphaScreen MITF homodimerization, biotin/His-MITF beads. inhibition, % at 2.6 µM. actives 16% (n = 4,700);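 active means inhibition above a cutoff derived from the DMSO control wells, cut at about 28% in these data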;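 further: 0% = MITF dimer wells with DMSO only; inhibitors lower the bead chemiluminescence by keeping MITF from dimerizing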
# AS interf DR – AlphaScreen optical interference compounds, dose response, counter-screen, biochemical, HTS | IC50, µM | shares compounds with MITF primary | actives 6% (n = 480) | AlphaScreen optical interference counterscreen, cell-free; call rule not given here
# AS interf ctr – AlphaScreen optical interference compounds, counter-screen for MITF inhibitor project, biochemical, triplicate; shares compounds with MITF primary; LysRS AlphaScreen counterscreen, signal interference; inhibition, % at 2.6 µM; actives 7.6% (n = 4,700); AID 1259376, 2018;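 active means inhibition above a cutoff derived from the DMSO control wells, cut at about 30% in these data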
# * = called active by the depositor; nt = no result shown.
SMILES,MITF primary,TEAD-YAP inh,GPR151 activ,FBW7 activator,MITF inh conf,AS interf ctr,others
CCOC(=O)C1(CC2CCCCO2)CCN(Cc2cnc(SC)nc2)CC1 (centres undefined),0,-9,2,0,nt,nt,
Cc1ccc(NC(=O)CN(C)S(=O)(=O)c2cc(Cl)ccc2Cl)cc1,6,-8,1,0,nt,nt,
COc1cccc(CN2CCN(C(=O)c3ccco3)CC2)c1,55*,6,0,0,-22,-1,
CCOc1ccccc1OCCN1CCCC1,75*,7,0,1,-12,-9,
Cc1cnc(Nc2ccc3ncccc3c2)nc1NCc1ccccc1,0,22,2,0,nt,nt,
COc1ccc(CN2CCN(Cc3c[nH]c4ccccc34)CC2)c(OC)c1,58*,6,0,0,9,9,
O=C(CCc1ccccc1)NC(=S)Nc1ccc(S(=O)(=O)N2CCOCC2)cc1,8,3,0,0,nt,nt,
O=C(N/N=C/c1ccc(Cl)cc1)c1n[nH]c2c1CCCC2,17,19,0,0,nt,nt,
CCOC(=O)c1c(NC(=O)c2ccc(Cl)cc2)sc2c1CCC(C#N)(c1ccccc1)C2 (centres undefined),-3,-5,0,0,nt,nt,
Cc1ccc(S(=O)(=O)C(CNC(=O)C(C)C)c2cccs2)cc1 (centres undefined),-8,1,-1,0,nt,nt,
CC12C=CC(CO)(O1)C1C(=O)N(c3ccc([N+](=O)[O-])cc3)C(=O)C12 (centres undefined),-3,-11,0,0,nt,nt,
O=C(Oc1ccccc1Br)c1cccs1,-23,7,1,0,nt,nt,
COc1ccc(CN2CCN(C3CCC(C)CC3)CC2)c(OC)c1 (centres undefined),69*,7,0,0,4,15,
Fc1ccc(CN2CCN(Cc3ccc4c(c3)OCO4)CC2)c(F)c1,61*,0,-1,0,0,6,
O=C(NCCCN1CCCC1=O)c1cc2c(s1)CSC2,6,-15,3,0,nt,nt,
c1ccc(COc2ccccc2OCCNCCN2CCOCC2)cc1,66*,6,-1,0,-6,11,
CCN(CCN(C)C)Cc1ccc(F)cc1,60*,-4,0,0,28*,-3,AS interf DR=>6.5
COc1ccc(CN(C)C2CCN(C)CC2)c(C)c1C,59*,-5,0,0,-1,8,
CC1CCN(CC(=O)Nc2ccc(N3CCCCCC3)cc2)CC1,52*,-2,4,0,20,33*,
N#Cc1nc(COc2ccccc2)oc1NCc1ccco1,-20,-12,0,0,nt,nt,
Clc1ccc(OCCN2CCCC2)c2ccccc12,53*,-7,2,0,-9,-5,
CC(=O)c1ccc(N2CCN(Cc3cccs3)CC2)cc1,56*,-19,0,0,5,0,
Brc1c(OCCN2CCNCC2)ccc2ccccc12,64*,-11,-3,0,33*,17,AS interf DR=>6.5
COc1cc(OC)c(OC)cc1CN1CCN(C2CCN(Cc3ccccc3)CC2)CC1,59*,-2,-2,0,2,1,
Cc1ccccc1CN1CCN(C2C3CC4CC(C3)CC2C4)CC1 (centres undefined),74*,-1,5,0,-1,-2,
SMILES,MITF primary,TEAD-YAP inh,GPR151 activ,FBW7 activator,MITF inh conf,AS interf ctr,others
COc1cc(CN2CCN(Cc3ccccc3[N+](=O)[O-])CC2)cc(OC)c1OC,62*,9,2,0,-1,5,
Cc1ccc(C(=O)/C=C/c2ccc(-c3cccc(C(F)(F)F)c3)o2)cc1,-1,6,2,0,nt,nt,
CCOC(=O)c1[nH]c(C)c(C(=O)OCC(=O)Nc2sc3c(c2C(N)=O)CCCC3)c1C,8,-1,1,0,nt,nt,
O=C(/C=C/c1ccco1)NCc1cccc(CNC(=O)/C=C/c2ccco2)c1,74*,4,2,0,82*,16,AS interf DR=>6.5
Oc1ccc2ccccc2c1/C=N/c1ccccn1,1,1,0,0,nt,nt,
Cc1cc(C(=O)Nc2ccc(C#N)cc2)no1,2,-31,0,0,nt,nt,
CC(C(=O)N1CCCC1)N1CCN(C(c2ccccc2)c2ccccc2)CC1 (centres undefined),85*,1,-2,0,5,15,
C/C(=N\Nc1ccccc1Cl)c1ccccn1,-1,-46,-2,0,nt,nt,
Cc1[nH]n(-c2ccccc2)c(=O)c1C(N)=NC(=O)c1ccccc1,-8,11,1,0,nt,nt,
Cc1ccc(S(=O)(=O)N2CCN(Cc3ccccc3Br)CC2)cc1,61*,6,-2,0,13,15,
Cc1nn(C)c(C)c1-c1cc(NCc2ccccc2)nc(N)n1,8,1,0,0,nt,nt,
CCc1ccc(NC(=O)CNCC(C)O)cc1 (centres undefined),56*,-9,2,0,-16,0,
c1coc(CNc2ccc3ncc(-c4ccco4)n3n2)c1,56*,0,0,2,84*,19,AS interf DR=>6.5
Cc1c(C(=O)NC(=S)Nc2ccc(N(C)C)cc2)cccc1[N+](=O)[O-],2,2,-1,0,nt,nt,
O=C(Nc1ccc(OCC(=O)N2CCOCC2)cc1)c1cccs1,-2,-10,0,0,nt,nt,
O=c1[nH]c2ncc(-c3cccc4ncccc34)nc2n1CCCN1CCOCC1,-15,2,1,-1,nt,nt,
O=C(Nc1ccc(-c2noc(COc3ccc(Br)cc3)n2)cc1)c1ccc(Br)o1,11,-19,0,0,nt,nt,
O=C(c1cc2cc(Br)ccc2oc1=O)N1CCSC1c1cccc([N+](=O)[O-])c1 (centres undefined),10,11,1,0,nt,nt,
Cc1ccc(N2CC(C(=O)O)CC2=O)c(C)c1 (centres undefined),-6,9,0,0,nt,nt,
COC(=O)c1ccc(CN2CCN(Cc3ccc4c(c3)OCO4)CC2)cc1,56*,2,0,0,5,1,
